The nature of the assay: NCI Yeast Anticancer Drug Screen. Data for the wt2 strain (AID 169).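 Also: 0% = growth of vehicle-treated yeast cultures.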 The following applies: S. cerevisiae wt2 strain growth inhibition, active compounds read high. The protocol:
Growth inhibition of yeast strains with defined genetic alterations is measured as a screen for potential anti-cancer activity. Selected strains with alterations in DNA damage repair or cell cycle control were exposed to compounds and growth inhibition was measured relative to vehicle treated controls. The strain used in this assay is wt2

Compounds without any hit were thinned out: in the full panel of roughly 79,000, 15% have a hit. Unmarked numbers belong to inactive results. Calls of active or inactive are those of the source. Rule as the data show it: active = growth inhibition above about 70%; inactive = the rest.

Our source for the growth inhibition values is PubChem BioAssay (NCI).

As to `CCCCCCCCCCCCCCCCOP(=O)(O)OCC(N)C(=O)O` (stereo not given), the growth inhibition was -17% (at 1.2 µM); -22% (at 3.7 µM); -22% (at 11.0 µM); -22% (at 33.0 µM); 48% (at 100.0 µM).
Turning to `CCCCCCOC(=O)NCCOC(=O)Nc1ccccc1`, the growth inhibition is 1% (at 1.2 µM); -1% (at 3.7 µM); -1% (at 11.0 µM); 0% (at 33.0 µM); -2% (at 100.0 µM).
Turning to `COc1cc2ccnc(-c3c4ccccc4c(N)c4c(OC)c(OC)ccc34)c2cc1OC`, the growth inhibition is -2% (at 1.2 µM); -2% (at 3.7 µM); -2% (at 11.0 µM); 4% (at 33.0 µM); 47% (at 100.0 µM).
As to `CN(C)c1ccc2c(SCC(=O)OCC(=O)[C@@]3(O)CC[C@H]4[C@@H]5CCC6=CC(=O)C=C[C@]6(C)[C@H]5C(=O)C[C@@]43C)c3ccc(N(C)C)cc3nc2c1`, the growth inhibition reads like this: (at 1.2 µM) -89%; (at 3.7 µM) -74%; (at 11.0 µM) -15%; (at 33.0 µM) 67%; (at 100.0 µM) 83% (active).
Turning to `CN(C)CCNC(=O)c1cccc2cc([N+](=O)[O-])ccc12`, the growth inhibition is -13% (at 1.2 µM); -10% (at 3.7 µM); 5% (at 11.0 µM); 60% (at 33.0 µM); 87% (active) (at 100.0 µM).
Consider `Oc1cccc2cc(Cl)cnc12`, for which the growth inhibition runs as follows: (at 1.2 µM) -31%; (at 3.7 µM) -26%; (at 11.0 µM) 1%; (at 33.0 µM) 96% (active); (at 100.0 µM) 98% (active).
Consider `C(=Nc1ccc(-c2cc(-c3ccccc3)nc3ccc4ccccc4c23)cc1)c1ccccc1`, for which the growth inhibition (at 1.2 µM) was -22%; the growth inhibition (at 3.7 µM) was -21%; the growth inhibition (at 11.0 µM) is -17%; the growth inhibition (at 33.0 µM) was 62%; the growth inhibition (at 100.0 µM) is 81% (active).
The matching figures for `CC(C)(C)CC(C)(C)c1cc(O)c(O)c(CN2CCCCC2)c1`: -2%, -1%, 1%, 11% and 39%.
